Compounds with a hit are over-represented: about 4.9% of the library has one in this group of screens.
tim23-1 inh = inhibits growth of tim23-1 mutant yeast; S. cerevisiae tim23-1 growth, BacTiter-Glo luminescence, 24 h; inhibition, % at 20 µM; 330,000 tested, 1.3% active; AID 463212;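 active = growth inhibition of the mutant yeast at or above 50%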;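 note: temperature-sensitive mutant grown at 25 °C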
NLRP3 yeast inh = NALP3 inhibition in yeast; 330,000 tested, 0.39% active; inhibition, % at 10 µM; Yeast reconstituted NLRP3/ASC/caspase-1, beta-gal luminescence, 24 h;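 active = inhibition of 50% or more; inactive = inhibition below 50%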
TIM10 inh = TIM10 yeast growth inhibition; S. cerevisiae TIM10 strain growth, BacTiter-Glo luminescence, 24 h; AID 463195; inhibition, % at 10 µM; 330,000 tested, 1.4% active;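 active = inhibition of 40% or more at the single tested concentration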;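 note: wild-type TIM10 isogenic control strain grown at permissive 25 °C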
tim10-1 inh = growth inhibitors of tim10-1 mutant yeast | 330,000 tested, 2.2% active | S. cerevisiae tim10-1 ts strain growth, BacTiter-Glo, 24 h | AID 463190 | inhibition, % at 20 µM;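 active = inhibition of at least 40%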;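 note: mutant grown at 25 °C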
NALP1 yeast inh = blocks the NALP1 inflammasome reconstituted in yeast | S. cerevisiae NALP1/ASC/caspase-1 growth, X-gal OD620, 72 h | inhibition, % at 10 µM | 280,000 tested, 0.61% active | AID 2071; in the data active = inhibition mostly above about 24%, no sharp cut-off; inactive = mostly below about 32%
SKKanGAS inh = blocks kanamycin growth of S. pyogenes SKKanGAS strain; BacTiter-Glo, 6 h; inhibition, % at 7.5 µM; AID 1662; 300,000 tested, 1.3% active;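 active = mean replicate score, as percent of positive control median, at least 50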;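 note: strain carries kanamycin resistance gene driven by streptokinase promoter and grows in 40 µg/ml kanamycin; loss of luminescence reflects streptokinase promoter inhibition or plain growth inhibition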
tim10 confirm = TIM10 yeast growth inhibition, confirmed. inhibition, % at 10 µM. S. cerevisiae tim10 strain growth, BacTiter-Glo luminescence, 24 h. 4,600 tested, 63% active. shares compounds with TIM10 inh. AID 463215;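 active = inhibition of yeast growth at or above a set limit in either of two replicates at 10 µM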; note: this counterscreen used the strain with wild-type TIM10
tim23-1 confirm = tim23-1 yeast growth inhibition, confirmed. 4,400 tested, 83% active. S. cerevisiae tim23-1 growth, BacTiter-Glo luminescence, 24 h. shares compounds with tim23-1 inh. inhibition, % at 20 µM;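 active = inhibition above about 39% in either of two replicate wells at 20 µM, limit read from the data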;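 note: temperature-sensitive tim23-1 mutant grown at 25 °C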
Each line names hits and unclear results; the compound was inactive in the other large screens (follow-up assays come after a bar, where shown).

COc1ccc(C(=O)NN)cc1COc1ccc(Br)cc1	tim23-1 inh 61, TIM10 inh 47 | tim10 confirm 40 | tim23-1 confirm 43
Cc1nc(C)c(-c2csc(Nc3ccccn3)n2)s1	tim23-1 inh 54, TIM10 inh 48 | tim10 confirm 47 | tim23-1 confirm 45
COc1ccc(/C=N/NC(=O)c2ccc3c(c2)OCCO3)cc1[N+](=O)[O-]	none
O=C(O)CC(c1cccc(O)c1)N1Cc2ccccc2C1=O (configuration not stated)	none
O=C(COC(=O)Cc1ccc(S(=O)(=O)N2CCOCC2)s1)Nc1ccc([N+](=O)[O-])cc1	none (no result: NALP1 yeast inh, SKKanGAS inh)
CC1=NN(C(N)=S)C(=O)C1N=Nc1ccc(C)cc1C (configuration not stated)	none
CCN(CC)c1ccc(/C=N/NC(=O)c2ccco2)c(O)c1	tim23-1 inh 75, TIM10 inh 54 (no result: SKKanGAS inh) | tim10 confirm 61 | tim23-1 confirm 77
Oc1cccc(Nc2nc(-c3ccccc3)nc3ccccc23)c1	tim23-1 inh 82, TIM10 inh 59 | tim10 confirm 56 | tim23-1 confirm 54
Cc1ccc2c(c1)N(S(=O)(=O)c1ccc(F)cc1)C(C(C)(C)C)CO2 (configuration not stated)	none
CC(=O)c1ccc(N2CCN(C(=O)/C=C/c3ccc4ccccc4n3)CC2)cc1	tim23-1 inh 50, TIM10 inh 64 | tim10 confirm 76 | tim23-1 confirm 40
O=C(O)c1cc(NC(=O)c2ccccc2F)cc(NC(=O)c2ccccc2F)c1	none
Cc1ccc2c(c1)C(=O)C(=O)N2Cc1ccc(C(F)(F)F)cc1	tim23-1 inh 82, TIM10 inh 41 (no result: NALP1 yeast inh, SKKanGAS inh) | tim10 confirm 58 | tim23-1 confirm 32
CC1(C)CCC[C@]2(C)C(CS(=O)c3ccccc3)=C(C=O)CC[C@@H]12 (some centres not stated)	tim23-1 inh 67, TIM10 inh 49 (no result: NALP1 yeast inh) | tim10 confirm 47 | tim23-1 confirm 55
O=C1c2ccccc2C(=O)c2c1ncn2-c1ccccc1	TIM10 inh 46 | tim10 confirm inactive | tim23-1 confirm 45
O=C(c1ccc([N+](=O)[O-])cc1)N1CCN(C(=O)C2CCCCC2)CC1	none
Cc1ccc2cc3cc(C(=O)NCCCN4CCCCCC4)oc3nc2c1	tim23-1 inh 51, TIM10 inh 58 | tim10 confirm inactive | tim23-1 confirm inactive
CC1=NN(C(N)=S)C(=O)C1N=Nc1c(Br)cc(Br)cc1Br (configuration not stated)	tim23-1 inh 60, TIM10 inh 45, SKKanGAS inh 66 | tim10 confirm 60 | tim23-1 confirm 63
NC(=O)c1ccc(Cc2ncc(C(F)(F)F)cc2Cl)s1	none
COc1cc(C(=O)O/N=C(\N)c2cccc([N+](=O)[O-])c2)cc(OC)c1OC	none (no result: NALP1 yeast inh)
O=C(CN1C(=O)NC(CCc2ccccc2)C1=O)Nc1cccc(Br)c1 (configuration not stated)	none (no result: NALP1 yeast inh, SKKanGAS inh)
Oc1c(CN2CCc3ccccc3C2)cc(Cl)c2cccnc12	tim23-1 inh 56, TIM10 inh 43, SKKanGAS inh 89 | tim10 confirm 41 | tim23-1 confirm 54
COc1ccc(S(=O)(=O)N2CCN(Cc3ccc(Cl)cc3)CC2)cc1	tim23-1 inh 58, TIM10 inh 42 | tim10 confirm 40 | tim23-1 confirm 50
Oc1c(Br)cc(Br)cc1/C=N/NC(=S)N[C@H]1CC2C=CC1C2 (some centres not stated)	tim23-1 inh 57, TIM10 inh 46, SKKanGAS inh 120 | tim10 confirm 48 | tim23-1 confirm 68
CCN1CCN(c2nnc(-c3ccccc3)c3ccccc23)CC1	none
N/C(Cc1ccc(Cl)cc1)=N\OC(=O)C1CCCCC1	tim23-1 inh 79, TIM10 inh 87, NALP1 yeast inh 47 | tim10 confirm inactive | tim23-1 confirm 53
Cc1[nH]n(-c2ccccc2)c(=O)c1C(=O)c1ccc([N+](=O)[O-])cc1	none
CC(C)CCNC(=O)c1cccc(C(=O)NCCC(C)C)c1	none
O=C(Nc1cccc(Br)c1)c1ccn[nH]1	tim23-1 inh 57, TIM10 inh 59 | tim10 confirm 41 | tim23-1 confirm 60
C/C(=N\OC(=O)NC(C)C)c1sc(-c2ccccc2)nc1C	none
